The list is not random: actives were taken first. Their share in the collection is about 2.1%.
PrPC surface inh: inhibitors of human cell surface prion protein PrPC, primary screen, cell-based, TR-FRET; TR-FRET read-out; inhibition, % at 13.8 µM; actives 0.43% (n = 370,000); AID 720596, 2013; in the data active = inhibition above about 24%; also: 0% = median of the test wells and 100% = reference compound wells
PrP UTR inh: inhibition of PrP 5' UTR reporter expression | actives 0.35% (n = 340,000) | AID 488862, 2010 | inhibition, % (no concentration beside the values) | cell-based PrP 5' UTR mRNA reporter, plate reader; in the data active = inhibition above about 52%; also: 0 = median of the neutral control wells
VHR inh abs: VHR1 phosphatase inhibitors, primary screen, biochemical, absorbance, uHTS | actives 0.52% (n = 290,000) | inhibition, % at 13.3 µM | AID 1654, 2009 | recombinant VHR phosphatase, pNPP absorbance; in the data active = inhibition above about 50%
Target sequence (P51452 whole entry, looked up): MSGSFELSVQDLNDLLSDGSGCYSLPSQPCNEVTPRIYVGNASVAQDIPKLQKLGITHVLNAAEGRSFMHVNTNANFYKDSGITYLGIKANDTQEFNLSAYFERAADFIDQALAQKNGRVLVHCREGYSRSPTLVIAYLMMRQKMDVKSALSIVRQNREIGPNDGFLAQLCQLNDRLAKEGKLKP
MazEF act: activators of E. coli MazEF toxin-antitoxin RNase, primary screen, biochemical, fluorescence, uHTS; FAM/BHQ RNA-DNA oligo cleavage fluorescence, 5 h; Endoribonuclease toxin MazF (Escherichia coli (strain K12)), P0AE70; activation, % at 20 µM; actives 0.32% (n = 350,000); AID 504720, 2011; in the data active = activation above about 50%
Target sequence (P0AE70 whole entry, looked up): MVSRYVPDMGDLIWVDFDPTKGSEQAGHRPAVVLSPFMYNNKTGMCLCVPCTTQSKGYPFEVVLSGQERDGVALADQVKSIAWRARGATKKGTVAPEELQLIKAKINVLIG
PfHsp40 yeast: rescue of yeast from PfHsp40 toxicity, primary screen, S. cerevisiae, ATP luminescence. S. cerevisiae expressing PfHsp40, growth rescue. actives 0.68% (n = 340,000). growth rescue, % at 12.5 µM. AID 504582, 2011; in the data active = growth rescue above about 28%, passing the limit was not always enough;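 also: yeast W303a lacking pdr1 and pdr3 grown in galactose medium; growth measured after three days at 30 °C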
BJeLR lethal: MLPCN primary cell-based screen for lethality selective to Ras in HRASV12 cells. BJeLR (HRASV12) viability, CellTiter-Glo ATP luminescence, 48 h. inhibition, % (concentration not given with the values). actives 0.17% (n = 300,000). AID 1554, 2009; in the data active = inhibition above about 50%
The depositor's hits bear a star; ? = inconclusive; . = no result given.

SMILES	PrPC surface inh	PrP UTR inh	VHR inh abs	MazEF act	PfHsp40 yeast	BJeLR lethal
Cc1ccc(-c2nc3cc(N)ccc3o2)c(C)c1	-2	-33	12	4	1	-2
Cc1ccc(NC(=O)c2sc(Cl)nc2-c2ccccc2)cc1C	-4	-15	33	67*	1	-10
Cc1ccc(NC(=O)CCN2C(=O)NC3(CCCC3)C2=O)cc1	6	-3	.	-5	-1	.
S=c1[nH]nc(-c2cccnc2)o1	-4	-16	-14	1	-1	-3
N#C/C(=C\c1ccc([N+](=O)[O-])o1)c1nc2ccccc2[nH]1	-4	.	52*	-20	.	44
O=C(/C=C/c1ccc(Br)cc1)NC(=S)NNC(=O)c1ccco1	-6	5	9	-4	?	-15
Cc1onc(-c2ccccc2)c1C(=O)NC(=S)NNC(=O)c1ccc(O)cc1O	8	-7	2	11	248*	-36
Cc1cccc(NC(=O)c2ccccc2O)c1C	7	-45	8	0	57*	7
COC(=O)c1ccc2nc(-c3cccc(Cl)c3)c(Cc3ccccc3)n2c1	-4	.	.	.	.	.
O=C(NCC1CCCO1)C(c1ccco1)N(Cc1ccc(F)cc1)C(=O)CN1C(=O)c2ccccc2S1(=O)=O (stereo not drawn)	0	-6	58*	-15	0	3
CNc1nc(-c2ccccc2)cc(C(F)(F)F)c1C#N	3	-9	17	400*	1	4
Cc1cccc(C)c1-n1nnnc1C1c2ccccc2C(=O)N1CCc1ccccc1F (stereo not drawn)	-5	.	.	.	.	.
COCCN(C(=O)COC(=O)c1nc(Cl)ccc1Cl)c1c(N)n(Cc2ccccc2)c(=O)[nH]c1=O	4	-12	.	-12	0	-2
COc1cc(NC(=O)c2ccc(Br)cc2)c(OC)cc1NC(=O)c1ccccc1	3	-13	-4	-2	-1	4
COc1cc(NC(=O)c2ccccc2)c(OC)cc1NC(=O)Cc1ccc(Br)cc1	8	-19	22	55*	1	-8
CCN1CCN(c2cc(C)c3cc(NC(=O)c4ccncc4)ccc3n2)CC1	-8	1	34	7	0	0
Cc1cc2c(cc1C)CSC(c1ccc3ccccc3c1O)SC2	-4	-24	-8	5	2	4
O=C(NCc1ccccn1)c1ccc(Cl)c(S(=O)(=O)N2CCCCCC2)c1	3	6	12	-1	0	6
COc1ccc(CN(C)C(=O)COc2cccc(-n3cnnn3)c2)cc1OC	3	-8	.	5	0	.
C[C@H](CO)N1C[C@H](C)[C@@H](CN(C)C(=O)Nc2ccc3c(c2)OCO3)Oc2ccc(NC(=O)CCC(F)(F)F)cc2C1=O	8	-14	.	8	-2	.
Cc1ccc(S(=O)(=O)CC(=O)Nc2ccccn2)cc1	3	-9	3	5	1	-7
COc1ccc(CCNS(=O)(=O)c2cc3c4c(c2)CCN4C(=O)CC3)cc1	-5	-13	.	7	.	15
COc1ccc(Nc2ncc(C#N)c(N)n2)c(OC)c1	5	-8	-1	4	66*	-6
CC(=O)Nc1sc2c(c1-c1nc3ccccc3s1)CN(C(C)C)C2	11	.	.	.	.	.
COc1cccc(CSc2nnc(-c3ccncc3)n2N)c1	3	-17	24	0	45*	4
SMILES	PrPC surface inh	PrP UTR inh	VHR inh abs	MazEF act	PfHsp40 yeast	BJeLR lethal
Cc1c(C(=O)Nc2ccc3c(c2)OCCO3)sc2nc(-c3ccccc3)cn12	5	-28	47	-11	145*	8
CCOc1ccc(-n2nc3c(Cl)nnc(C)c3c2C)cc1	0	-11	-11	-7	-1	12
O=C(c1cccs1)c1no[n+]([O-])c1C(=O)c1cccs1	.	-9	.	-6	?	71*
N/C(=N\OC(=O)CCCOc1ccc(Cl)cc1Cl)c1ccncc1	9	5	18	3	170*	-1
CCN(CC)c1ccc(/C=N/NC(=O)c2cccc(S(=O)(=O)Nc3ccccc3OC)c2)c(O)c1	21	52	-1	-61	105*	60*
Cc1c(C(=O)N2CCc3ccccc32)oc2ccccc12	2	-122	8	-8	3	-6
CCOC(=O)CSc1nnc(CNC(=O)c2cccc(C)c2)n1C	2	-28	27	-7	47*	5
COC1CCC(OC2CC(C3(C)CCC4(CC(O)C(C)C(C(C)/C=C(\C)C(=O)C(C)CC(C)C(=O)O)O4)O3)OC3(OC(C4OC(O)(CO)C(C)CC4C)CC3C)C2C)OC1C (stereo not drawn)	1	31	.	6	220*	.
N=c1oc2ccccc2cc1-c1nc(-c2ccc(Cl)cc2)cs1	9	-1	-36	-9	86*	5
Cc1ccc2[nH]c3c(c2c1)CCCC3NC(=O)CCl (stereo not drawn)	.	10	4	13	4	60*
C[C@@H](NC(=O)c1ncn2c1c(=O)[nH]c1ccc(Br)cc12)c1ccccc1	-5	.	.	14	.	.
COc1cccc(CN2CCN(Cc3cc4ccccc4o3)CC2CCO)c1 (stereo not drawn)	3	-20	19	-16	0	-2
CC1CCN(c2nc(-c3ccncc3)nc3ccccc23)CC1	-4	10	32	-3	282*	0
Cc1cc(C)cc(C(=O)OCCN2CCN(C3CN(Cc4cn(Cc5ccc([N+](=O)[O-])cc5)nn4)S(=O)(=O)C3)CC2)c1 (stereo not drawn)	-16	.	.	.	.	.
Cc1nnc(SCC(=O)Nc2nsc(-c3ccccc3)n2)s1	-3	-7	-16	0	0	-3
COc1ccc(Cc2nnc(NC(=O)c3ccc(OC)c(OC)c3)s2)cc1	-1	-17	11	1	0	11
O=C(c1ccco1)N1CCN(c2cc(C(F)(F)F)nc3ncnn23)CC1	13	-16	52*	10	0	0
O=C(O)c1cccc(-n2sc3ccccc3c2=O)c1	-2	-25	.	-9	52*	.
CC1CCN(C(=O)c2ccc(NS(=O)(=O)c3cccs3)cc2)CC1	6	-13	22	-2	0	-8
Cc1ccc(-c2nc(-c3ccncc3)no2)cc1C	8	-14	59*	15	1	-10
Cc1ccc(C)c(Sc2ccc(NC(=O)CCN3C(=O)NC4(CCCC4)C3=O)cc2)c1	-9	-7	.	9	31*	.
COC(=O)c1ccc(Cn2cnc3cnccc32)cc1	-2	-6	-4	-1	-1	5

Assay outcomes (PubChem BioAssay)
